# BJeLR lethal = MLPCN primary cell-based screen for lethality selective to Ras in HRASV12 cells | BJeLR (HRASV12) viability, CellTiter-Glo ATP luminescence, 48 h | inhibition, % (concentration not given with the values) | actives 0.17% (n = 300,000) | AID 1554, 2009; in the data active = inhibition above about 50%
# SARS 3CLpro inh = SARS-CoV 3CLpro protease inhibitors, primary screen, biochemical, quenched FRET. inhibition, % at 6 µM. recombinant SARS-CoV 3CLpro, quenched FRET peptide cleavage. actives 0.14% (n = 290,000). Replicase polyprotein 1ab (Severe acute respiratory syndrome coronavirus), P0C6X7; in the data active = inhibition above about 12%
# VHR inh abs = VHR1 phosphatase inhibitors, primary screen, biochemical, absorbance, uHTS. inhibition, % at 13.3 µM. actives 0.52% (n = 290,000). Dual specificity protein phosphatase 3 (Homo sapiens), P51452. AID 1654, 2009. recombinant VHR phosphatase, pNPP absorbance; in the data active = inhibition above about 50%
# Target sequence (P51452 whole entry, looked up): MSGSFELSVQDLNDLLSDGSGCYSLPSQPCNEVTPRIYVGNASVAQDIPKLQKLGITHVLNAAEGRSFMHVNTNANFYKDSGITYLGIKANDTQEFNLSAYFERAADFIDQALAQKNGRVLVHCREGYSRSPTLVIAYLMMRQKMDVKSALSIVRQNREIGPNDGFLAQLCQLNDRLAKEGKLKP
# PrPC TRFRET = inhibitors of human cell surface prion protein PrPC, primary screen, cell-based, TR-FRET; Major prion protein (Homo sapiens), P04156; TR-FRET read-out; inhibition, % at 13.8 µM; actives 0.43% (n = 370,000); AID 720596, 2013; in the data active = inhibition above about 24%; note: 0% = median of the test wells and 100% = reference compound wells
# * marks the source's active call; other numbers are inactive results; . = no result given. Rows were chosen to be rich in hits. Some 1.1% of all compounds tested hit in one or more screens of this group.
SMILES,BJeLR lethal,SARS 3CLpro inh,VHR inh abs,PrPC TRFRET
CCOc1ccccc1CNC(=O)C1Cc2cc(S(=O)(=O)N3CCCCC3)ccc2N1C(C)=O (stereo unspecified),-7,-3,18,2
NNc1nc(-c2ccccc2)c2cc(Br)ccc2n1,1,-5,21,-14
Cc1cc(C)cc(NCc2cc3c(cc2[N+](=O)[O-])OCO3)c1,-9,-1,42,0
COc1cccc(-c2c(NC(C)=O)n(C)c3ccccc3c2=O)c1,-8,-5,-1,-4
COc1ccc(CCNc2c(C)c(C)nc3ncnn23)cc1,22,-1,54*,22
Brc1ccc(-n2cnc(-c3ccccc3)c2)cc1,7,-3,57*,-3
O=c1/c(=C/c2ccc(O)c([N+](=O)[O-])c2)sc2nc3ccccc3n12,.,6,75*,4
COc1ccc(N(C)S(=O)(=O)c2cccc(C(=O)Nc3nc4ccccc4[nH]3)c2)cc1,-3,3,15,6
CCCC(=O)OC[C@H]1CN(C2CCCC2)S(=O)(=O)c2c(Oc3ccc(F)cc3OC)cccc2O1,.,.,.,3
CN(c1cccc(Cl)c1)S(=O)(=O)c1cccc(C(=O)Nc2nc3ccccc3[nH]2)c1,-8,3,51*,23
CC(C)(C)c1ccc(C(=O)Nc2ccc(C(=O)NCc3cccnc3)cc2)cc1,82*,1,23,7
Cc1c(C(=O)N2CCCC2)oc2c1-c1nn(CC(=O)NCCCN3CCCCC3C)cc1CC2 (stereo unspecified),7,-6,56*,-3
CCn1c(=N)n(CC(=O)OC)c2ccccc21,2,0,56*,1
CC1CCN(CCCNC(=O)C2CCC(CNS(=O)(=O)c3cccc4nsnc34)CC2)CC1 (stereo unspecified),-9,1,51*,-24
Cc1ccc(C)c(NC(=O)CCN2CCCCC2)c1,-13,-4,-6,-1
O=C(Nc1ccc(N2CCOCC2)cc1)c1csc([C@H]2C[C@H](O)[C@@H](CO)O2)n1,.,.,.,3
COc1ccc(C(c2nnnn2Cc2ccccc2)N2CCN(C/C=C/c3ccccc3)CC2)cc1 (stereo unspecified),.,.,.,-7
Cc1cc(C)cc(NC(=O)c2cc(C)nc3ccccc23)c1,0,-4,59*,-5
O=C1CCc2cc(S(=O)(=O)N3CCCCC3)cc3c2N1CC3,11,.,.,7
Cc1cc(-c2cc(NC(=O)Cc3c[nH]c4ccccc34)ccc2N(C)c2cccnc2)ccc1F,.,.,.,2
CC(C)(C)c1ccc(-c2csc(NNC3=NCCCCC3)n2)cc1,19,-3,55*,3
CC(=O)N1c2ccc(S(=O)(=O)N3CCCCC3)cc2CC1C(=O)NCc1ccccc1C (stereo unspecified),0,-4,52*,-1
O=C(O)c1ccc(CNC(=O)C23CC4CC(CC(C4)C2)C3)cc1,-3,-5,7,0
Cc1ccc(S(=O)(=O)N2CC3=C(C2)C2CC2(C)C3)cc1 (stereo unspecified),.,.,.,1
COC(=O)[C@]12C[C@H](CC(=O)N3CCCCC3)C(=O)N(CCC3=CCCCC3)C1=C[C@H](C1CCCC1)O[C@@H]2C,.,.,.,-2
SMILES,BJeLR lethal,SARS 3CLpro inh,VHR inh abs,PrPC TRFRET
COCCNC(=O)c1ccc(C)c(NC(=O)C2=C(C)OCCS2)c1,1,2,2,4
CN(Cc1nc(-c2ccncc2)no1)S(=O)(=O)c1ccc(Cl)cc1,12,-1,51*,-3
CS(=O)(=O)N(CC(=O)Nc1cccc(F)c1)c1cccc([N+](=O)[O-])c1,2,1,16,-19
COc1cc(C2=NC(CO)(CO)CO2)cc(OC)c1OC,-8,-3,58*,-3
COC(=O)C[C@H]1C[C@H]2c3cc(NS(=O)(=O)c4ccc(OC)cc4)ccc3O[C@H]2[C@H](CO)O1,.,.,.,-1
Cc1sc2ncnc(N3CCC(C(=O)NNC(=O)c4ccccc4Cl)CC3)c2c1C,-8,0,53*,4
COc1cc(/C=C/c2nc3ccccc3c(=O)[nH]2)cc(Cl)c1O,-5,-2,58*,4
Cc1ccc(C(=O)c2cc([N+](=O)[O-])ccc2N2CCCCC2)c(C)c1,55*,2,-7,13
O=C(Nc1ccccc1F)Nc1ccccc1OC(F)F,4,2,56*,1
CC(NC(=O)Nc1nnc(C(F)(F)F)s1)(C(F)(F)F)C(F)(F)F,12,4,11,57*
CCCN1CCN(C(=O)c2ccc(CS(=O)c3ccc(Cl)cc3)o2)CC1 (stereo unspecified),0,-11,57*,-2
O=C(NCc1ccc2c(c1)OCO2)c1c(Cl)cccc1Cl,-3,1,56*,3
CC(C)CCNC(=O)C(c1ccco1)N(Cc1ccccc1)C(=O)c1snc(C(N)=O)c1N (stereo unspecified),-15,0,33,1
CCCC(=O)NC(c1ccccc1OC)c1ccc2cccnc2c1O (stereo unspecified),18,4,16,.
Cc1cc(-c2nn(-c3ccccc3F)cc2CN2CCCC(CO)C2)c(C)s1 (stereo unspecified),-2,-1,13,5
Cc1ccccc1Cc1c(C)nc2nc(SCC(=O)NCCCN3CCCCC3)nn2c1C,-4,2,58*,.
Cc1ccc([N+](=O)[O-])cc1N(CC(=O)NC1CCCC1)S(C)(=O)=O,.,-1,-15,-3
O=C(c1ccc2c3n(nc2c1)-c1ccccc1CO3)N1CCCCC1,60*,.,-4,-14
Cc1ccc(Cl)cc1N1CCN(S(=O)(=O)c2ccc3c(c2)CC(=O)N3C)CC1,1,6,13,3
COc1cccc(C(=O)N[C@H](C(=O)N2CCC[C@H]2C(=O)NCc2ccccc2)C(C)C)c1,.,.,.,2
CCN(CC)c1ccc(/C=N/Nc2nc(C)cc(=O)[nH]2)c(O)c1,67*,-6,-10,0
Cc1ccc2[nH]c3c(N4CCN(Cc5ccccc5)CC4)ncnc3c2c1,7,-4,36,29*
C#CCN(C(=O)c1ccc(OC2CCN(C(=O)CCOC)CC2)cc1)C1CCCCC1,5,0,53*,6
CCCCC(=O)NC(c1ccc(N(CC)CC)cc1)c1ccc2cccnc2c1O (stereo unspecified),48,-6,30,6
CC1C/C(=C/c2ccncc2)C(=O)/C(=C/c2ccncc2)C1 (stereo unspecified),54*,-2,8,7
O=S(=O)(c1ccc(NC(=S)NCc2cccnc2)cc1)N1CCCCC1,62*,-5,40,4
Cc1ccc(-n2c(SCC(=O)N3CC(=O)Nc4ccccc43)nc3ccccc3c2=O)cc1,-24,3,5,7
